# Reference: PubChem BioAssay (EPA / NIEHS)
# Active and inactive are the calls of the source. Rule for the calls: active = hit-call score of the fitted dose curve at least 0.9, where 1 is the maximum; inactive = score below 0.9.
# Read-out: TIMP metallopeptidase inhibitor 2 (TIMP2), TIMP2 (gene 7077)
# Test: BSK_KF3CT_TIMP2: BioMAP Diversity Plus: KF3CT Assay for TIMP metallopeptidase inhibitor 2 (TIMP2) Biomarker Activity (AID 2283071)
# Settings: primary human keratinocytes with fibroblasts; actives raise or lower the signal
# Experimental: BSK_KF3CT is a cell-based, multiplexed-readout assay that uses keratinocytes and foreskin fibroblasts, a human skin primary cell co-culture, with measurements taken at 24 hours after chemical dosing in a 96-well plate.BSK_KF3CT_TIMP2 is an assay component measured in the BSK_KF3CT assay. It measures TIMP-2 antibody related to regulation of gene expression using ELISA technology.Data from the assay component BSK_KF3CT_TIMP2 was analyzed into 1 assay endpoint. This assay endpoint, BSK_KF3CT_TIMP2, was analyzed with bidirectional fitting relative to DMSO as the negative control and baseline of activity. Using a type of binding reporter, gain or loss-of-signal activity can be used to understand changes in the signaling as they relate to the gene TIMP2. Furthermore, this assay endpoint can be referred to as a primary readout, because this assay has produced multiple assay endpoints where this one serves a signaling function. To generalize the intended target to other relatable targets, this assay endpoint is annotated to the protease inhibitor intended target family, where the subfamily is metalloproteinase inhibitor.
# The levels of cell surface (or secreted, indicated by the prefix "s") biomarker endpoints were measured by ELISA. Overt cytotoxicity to cells in confluent adherent cultures (all systems other than the BT system) was assessed by measuring total protein levels using sulforhodamine B (SRB) staining in parallel cultures at the time of biomarker measurements, indicated as SRB endpoints. For proliferation assays for adherent cell types, individual cell types are cultured at sub-confluence and relative cell numbers quantified by SRB staining at time points optimized for each system (48 h: 3C and CASM3C systems; 72 h: BT and HDF3CGF systems; 96 h: SAg system). SRB was performed by staining cells with 0.1% SRB after fixation with 10% TCA and reading wells at 560 nm.Viability and proliferation of PBMC (T cells) was quantified by Alamar Blue reduction for the SAg and BT systems. For PBMC viability (referred to as PBMC Cytotoxicity within the assay endpoint names), cells were plated (75,000/well in a 96-well plate) and then chemical samples added for 1 h before addition of activators, SEB and TSST-1 (20 ng/mL final concentration each). Cells were incubated for 90 h. Then, Alamar Blue (20 uL/well) (Invitrogen, Cat DAL1100) was added for 6 h, and the plates were read with a fluorescence microplate reader at 546/580 nm (excitation/emission). For PBMC proliferation, cells were plated and activated as above but incubated for only 16 h prior to addition of Alamar Blue. Plates were read after 6 h.
SMILES,outcome,AC50
CCOC(=O)C(C)(C)Oc1ccc(Cl)cc1,inactive,
NS(=O)(=O)c1cc2c(cc1Cl)NCNS2(=O)=O,inactive,
CCCCCCCCCCC,inactive,
O=C(O)CCCCC(=O)O,inactive,
C[C@]12C=CC(=O)C=C1CC[C@@H]1[C@@H]2C(=O)C[C@@]2(C)[C@H]1CC[C@]2(O)C(=O)CO,inactive,
Nc1ccc2c(c1)C(=O)c1ccccc1C2=O,inactive,
C=CCOC(=O)c1ccccc1C(=O)OCC=C,inactive,
Cc1ccc2ncccc2c1,inactive,
COc1ccc(S(=O)(=O)N2C(=O)[C@@](c3ccccc3OC)(N3C[C@H](O)C[C@H]3C(=O)N(C)C)c3cc(Cl)ccc32)c(OC)c1,inactive,
CCCCOC(=O)CCCCCCCCC(=O)OCCCC,inactive,
O=C(OCCCCCOC(=O)c1ccccc1)c1ccccc1,inactive,
Cc1cccc([N+](=O)[O-])c1C,inactive,
Cc1cc(NC(=O)C(=O)O)cc(C)c1Oc1ccc(O)c2c1CCC2,inactive,
Cc1cccc(C)c1O,inactive,
Cc1nc(C)nc(N2C[C@@H](C)N(c3ccnc([C@@H](C)O)n3)[C@@H](C)C2)n1,inactive,
CCCCCCCCCCCCCCCCCC(=O)O,inactive,
Nc1ccccc1N,inactive,
FC(F)(F)C(F)(F)C(F)(F)C(F)(F)C(F)(F)C(F)(F)CCI,inactive,
Clc1cc(Cl)c(Cl)cc1Cl,inactive,
CN[C@H]1CC[C@@H](c2ccc(Cl)c(Cl)c2)c2ccc(S(N)(=O)=O)cc21,,25.3 µM (active)

SMILES,outcome,AC50
CC=Cc1ccc(O)c(OC)c1,inactive,
COCCOC[C@H](CC1(C(=O)NC2CCC(C(=O)O)CC2)CCCC1)C(=O)Oc1ccc2c(c1)CCC2 (stereo not given in full),inactive,
CC(C)c1ccc(C(=O)N=C(N)N)cc1S(C)(=O)=O,inactive,
CC1(C)NC(=O)NC1=O,inactive,
c1cc(-c2ccncc2)ccn1,inactive,
CCCCN(CCCC)CCCC,inactive,
OC[C@@H](O)[C@@H](O)[C@H](O)[C@H](O)CO,inactive,
Cc1ccc(C)c(O)c1C,inactive,
CCCCCCCCCCCCCCCC,inactive,
C1CCC(SSC2CCCCC2)CC1,,5.11 µM (active)
COC(=O)c1ccc(O)cc1,inactive,
COCCOCCOC,inactive,
CCCCCCOCCO,inactive,
NC(=O)Cn1c(=O)cc(CCN2CCN(c3nccc4sccc34)CC2)c2ccc(F)cc21,inactive,
COc1cc(C=O)ccc1O,inactive,
COc1cc(S(=O)(=O)O)c(C)cc1N=Nc1c(O)ccc2cc(S(=O)(=O)O)ccc12,inactive,
Cc1oc(-c2ccccc2)nc1CCOc1cccc2c1ccn2CCC(=O)O,inactive,
CCOc1ccc2c(c1)C(C)=CC(C)(C)N2,inactive,
CC1(C)CC(N=C=O)CC(C)(CN=C=O)C1 (stereo not given),inactive,
COc1cc(-c2nc(NC(=O)c3cc4cc(C)cc(C)c4n3CC(=O)O)sc2CCC2CCCCC2)c(OC)cc1Cl,,1.54 µM (active)
